Source: PubChem BioAssay (NCI)
Compounds without any hit were thinned out: in the full panel of roughly 83,000, 20% have a hit.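 Plates (96-well) were seeded with cells, treated with compound at one concentration, and incubated for 48 hours before percent growth was determined.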 A number with no mark means an inactive call. The source made the active and inactive calls. The calls were made as follows: active = growth percent below 10; inactive = the rest.

What was measured:
Experiment in all cases: NCI-60 one-dose screen, 48 h (100 = growth as untreated, 0 = no growth, -100 = all killed)
Settings in all cases: 10 µM unless noted
[1] = tested on: T-47D breast
[2] = tested on: BT-549 breast
[3] = tested on: MDA-MB-435 melanoma
[4] = tested on: SW-620 colon
[5] = tested on: MCF7 breast
[6] = tested on: HCT-116 colon
[7] = tested on: HCC-2998 colon
[8] = tested on: KM12 colon

Row | Structure (SMILES) | growth [1] | growth [2] | growth [3] | growth [4] | growth [5] | growth [6] | growth [7] | growth [8]
1 | COc1ccc(C(=O)c2cc3c(N)c(C(=O)Nc4cccc(Cl)c4)sc3nc2C)cc1 | 43.8% | 78.1% | -35.2% (active) | 35.4% | 26.5% | 14.9% | 18.3% | 22.1%
2 | CN(C)CCCn1c2c(c3ccc(-c4ccn[nH]4)cc3c1=O)C(=O)c1ccccc1-2 | 43.2% | 56.1% | 78.4% | 37.1% | 9.49% (active) | 28.9% | 53.8% | 18.1%
3 | Cc1nc2sc(C(=O)Nc3ccccc3)c(N)c2cc1C(=O)c1ccc(C(F)(F)F)cc1 | 97.2% | 100% | 94.1% | 99.5% | 90.7% | 76.8% | 104% | 108%
4 | Clc1ccc(C2CC(c3cccc(Nc4ccncc4)c3)=NN2c2cc(Cl)cc(Cl)c2)cc1 (configuration not stated) | 86.4% | 104% | 12.7% | -73.1% (active) | -8.62% (active) | -74.2% (active) | 19.6% | 9.65% (active)
5 | COc1ccc(Cn2nc(-c3ccccc3)c3c2CCc2cnoc2-3)cc1 | 43.4% | 82.1% | 28.4% | 83.2% | 72.6% | 65.4% | 67.4% | 56.8%
6 | COc1ccc(/C(C)=N/NC(=O)CSc2nc3ccccc3c(=O)n2Cc2ccc(S(N)(=O)=O)cc2)c(OC)c1 | 95.6% | 104% | 102% | 102% | 90.7% | 102% | 115% | 102%
7 | Cc1c2c(cc[n+]1Cc1ccccc1)c1ccc(OCc3ccccc3)cc1n2Cc1ccccc1 | -4.02% (active) | -90.4% (active) | -93.8% (active) | -88.1% (active) | -23.1% (active) | -95.6% (active) | -81.8% (active) | -98.4% (active)
8 | O=S(=O)(c1cccc(NC2=Nc3cccc4cccc2c34)c1)N1CCCC1 | 44.5% | 48% | 29.3% | 64.4% | 51.4% | 62.8% | 79.5% | 71.7%
9 | COc1ccc(C(=O)c2cc(C)c(OC)c(C)c2)c(OC)c1N(C(=O)C(Cl)Cl)C(=O)C(Cl)Cl | 52.4% | 5.7% (active) | -37.5% (active) | 19% | 13.4% | 4.88% (active) | 14.7% | 5.55% (active)
10 | O=C1Nc2c(ccc(Cl)c2Cl)/C1=C/c1ccc(F)cc1 | 71.2% | 99.8% | 99.1% | 96.4% | 37.7% | 84.4% | 58.1% | 85.2%
11 | CSc1nnc2c(=O)n(C)c(=O)n(C)c2n1 | 97.5% | 96.4% | 95.2% | 96.1% | 97.8% | 106% | 105% | 93.6%
12 | COC(=O)C1=C(C(=O)ONCCN(C)C)C2C=CC1(C(Cc1ccccc1)Nc1ccc(F)cc1)O2 (configuration not stated) | -0.816% (active) | 122% | 101% | 51.8% | 97.5% | -48.9% (active) | 107% | 94.8%
13 | c1cnc2nc3c(cc2c1)oc1ccccc13 | 100% | 98.8% | 103% | 99.4% | 86.6% | 101% | 100% | 98.2%
14 | CCCCCN1C=C/C(=C\C(=O)N(C)c2ccc(Br)cc2)c2ccccc21 | 84.3% | 108% | 101% | 94.4% | 91% | 80.7% | 102% | 103%
15 | CN1CCN(CCCNc2nccc(-c3c(-c4ccc(F)c(O)c4)nc4sccn34)n2)S1(=O)=O | 90.1% | 128% | 40.8% | 112% | 85% | 75.9% | 108% | 94.3%
16 | COc1cc(NCC(C)(O)CN(CC(C)C)CC(C)C)c2nc(C)ccc2c1 (configuration not stated) | 7.65% (active) | 92.4% | 102% | 86.5% | -46.1% (active) | 66.3% | 75.5% | 63.2%
17 | CC(C)(C)CC(C)(C)Nc1c(-c2ccc(C(F)(F)F)cc2)nc2cnccn12 | 74.4% | 76% | 98.8% | 102% | 66.5% | -5.73% (active) | 92.1% | 83.8%
18 | CCN1C(=O)/C(=c2\sc3n(c2=O)NC2C(N=3)N(CC)C(=O)N2CC)c2ccccc21 (configuration not stated) | 36.3% | 58.8% | -38.6% (active) | 39.5% | 37.2% | 12.9% | 58.9% | 20.1%
19 | C#Cc1cccc(NC(=O)Nc2ccc(NC(=O)CCl)cc2)c1 | -40.2% [8.25 µM] (active) | -64.2% [8.25 µM] (active) | 21.7% [8.25 µM] | -61.7% [8.25 µM] (active) | 14.1% [8.25 µM] | -0.386% [8.25 µM] (active) | 82.6% [8.25 µM] | -27.2% [8.25 µM] (active)
20 | Cc1ccc(C2CC(c3cccc(Nc4ccncc4)c3)=NN2c2ccc(Cl)cc2)cc1 (configuration not stated) | -47.9% (active) | 96.5% | -84.7% (active) | -46.9% (active) | -73.4% (active) | -80.1% (active) | -93.4% (active) | -89.3% (active)
21 | CC(=O)N1N=C(c2cccc(Nc3ccncc3)c2)CC1c1ccc2c(c1)OCO2 (configuration not stated) | 74.1% | -44.5% (active) | 35.1% | 86.2% | 71.4% | -52.3% (active) | 94.2% | 88.2%
22 | COc1ccc(CNC(=O)COc2ccc(/C=N/Nc3nc4ccccc4s3)cc2)cc1 | 14.7% | 12.9% | 7.82% (active) | 38.6% | 42.1% | 10.6% | 53.5% | 1.51% (active)
23 | CCOC(=O)C1CC(=O)c2cc(OC)c(OC)cc2C1 (configuration not stated) | 115% | 123% | 114% | 111% | 95.7% | 95.5% | 101% | 103%
24 | CC(=O)c1c[nH]c2ccc(-c3ccnc(Nc4ccc(NC(=O)C5CCCC5)c(CN5CCOCC5)c4)n3)cc12 | -0.198% (active) | -7.17% (active) | -76% (active) | 0.153% (active) | -38.1% (active) | 0.944% (active) | -31.4% (active) | -64.1% (active)
25 | CC(C)(O)C1CCCN1C(=O)c1ccccc1I (configuration not stated) | 85.7% | 133% | 93.2% | 95.4% | 91.6% | 68.9% | 112% | 94.3%
26 | CCCCCCCC(=O)Nc1nc2[nH]c(CN3CCN(Cc4cccc(I)c4)CC3)c(CN3CCN(Cc4cccc(I)c4)CC3)c2c(=O)[nH]1 | -62% (active) | -4.02% (active) | -75.8% (active) | -73.7% (active) | -93.6% (active) | -100% (active) | -94.6% (active) | -80.5% (active)
27 | COc1cc2ncnc(Nc3ccc(C(=O)/C=C/c4ccc(C(F)(F)F)cc4F)cc3)c2cc1OC | 131% | 93.6% | 84.2% | 110% | 64.6% | -62.7% (active) | 109% | 83.4%
28 | C=Cc1cc[n+](CCCCCCCCCCCC)cc1 | 131% | 116% | 104% | 100% | 106% | 97.6% | 110% | 104%
29 | COc1cc2oc(-c3cccc(C(=O)Nc4ccc(Cl)cc4)c3)cc(=O)c2c(OC)c1OC | 24.2% | 38.5% | 37.5% | 50.4% | 17.2% | 15.3% | 22.6% | 26.3%
